In PubChem BioAssay one finds composite z-score and z-score data, which are given here for 18 compounds.

The subject of experiment [1] is Human papillomavirus type 1a protein E7 (residues 44-93). In words: HPV1a E7 fragment binders on microarrays, primary screen, biochemical, small-molecule microarray, residues 44-93, 635 nm fluorescence (AID 1108).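 Note: E7 fragment applied at 1 µg/mL in TBST for 1 h at 4 C; score combines spot fluorescence with its signal to noise ratio.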 Conditions: small-molecule microarray binding, fluorescence 635 nm; higher = more signal.
A short description of experiment [2]: modulators of HCV replicon luciferase signal, primary screen, HCV replication inhibitor project, Huh7 cells, luciferase reporter (AID 1109).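 Note: huh7 hepatoma cells harbouring a luciferase neomycin HCV replicon reporter; luciferase luminescence as measure of HCV replicon replication; test concentration not given here.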 Conditions: 48 h, higher = more signal. Background: In antiviral work, replicon cells carry a viral genome segment that copies itself.
Experiment [3] concerns the target Left-right determination factor 2 (Homo sapiens) (UniProt O00292). In words: LEFTY2 binders on small-molecule microarrays, primary screen, biochemical, small-molecule microarray, 635 nm fluorescence scan (AID 1110). Conditions: LEFTY2 binding, higher = more signal.
The target in experiment [4] is Calmodulin-1 (Homo sapiens) (UniProt P0DP23). In words: CALM1 binders on microarrays, EGTA buffer, profiling panel, biochemical, small-molecule microarray, Cy5-labelled CALM1 (AID 1111).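 Note: labelled calmodulin applied in Tris saline Tween buffer holding calcium plus EGTA and DTT.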 The settings on record: Cy5-CALM1 binding fluorescence, higher = more signal.
The target is the same in experiment [5]. Briefly: calcium-bound CALM1 binders on microarrays, profiling panel, artefact control for SMM control-protein annotation, biochemical, small-molecule microarray, Cy5-labelled CALM1, plus calcium (AID 1112).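 Note: score merges spot fluorescence with signal to noise from triplicate slides.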 The settings on record: Cy5-CALM1 binding fluorescence, higher = more signal.
A short description of experiment [6]: small-molecule microarray binders of probe aWnt5a, primary screen, biochemical, biotinylated probe, 635/667 nm fluorescence (AID 1113).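 Note: score merges 667 nm fluorescence intensity with signal-to-noise per printed feature.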 The settings on record: higher = more signal.
Experiment [7] in a line: small-molecule microarray binders of probe aShh, primary screen, biochemical, biotinylated probe, 635/667 nm fluorescence (AID 1114).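 Note: probe is biotin-labelled aShh protein from a stem cell growth factor screen; measures binding of labelled protein to compounds printed on the slide; score merges feature fluorescence at 667 nm with signal-to-noise.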 Conditions: higher = more signal.
A short description of experiment [8]: small-molecule microarray binders of probe aNog, primary screen, biochemical, biotinylated probe, 635/667 nm fluorescence (AID 1115).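 Note: probe is biotinylated aNog protein used at 0.15 µg/mL for 1 h at 4 C; z-score combines 667 nm fluorescence of each spot with its signal to noise.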 Conditions: higher = more signal.
The target in experiment [9] is Torsin-1A-interacting protein 1 (Homo sapiens) (UniProt Q5JTV8). Briefly: LAP1 binders from COS7 cell lysate, primary screen, small-molecule microarray, 635/667 nm fluorescence (AID 1116). Conditions: COS7-hLAP1 lysate binding, 635 nm fluorescence, higher = more signal.
Experiment [10] deals with Alpha-bungarotoxin (Bungarus multicinctus) (UniProt P60615). Briefly: alpha-bungarotoxin binders on microarray, profiling panel, artefact control for SMM control protein annotation, biochemical, small-molecule microarray, Alexa647 label, 635/667 nm fluorescence (AID 1117). Conditions: alpha-BTX-A647 binding fluorescence, higher = more signal.
Alpha-bungarotoxin (Bungarus multicinctus), sequence (P60615 whole entry, looked up): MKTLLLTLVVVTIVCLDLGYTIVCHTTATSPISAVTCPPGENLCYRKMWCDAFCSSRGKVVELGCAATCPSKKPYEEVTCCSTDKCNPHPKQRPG

Torsin-1A-interacting protein 1 (Homo sapiens), sequence (Q5JTV8 whole entry, looked up): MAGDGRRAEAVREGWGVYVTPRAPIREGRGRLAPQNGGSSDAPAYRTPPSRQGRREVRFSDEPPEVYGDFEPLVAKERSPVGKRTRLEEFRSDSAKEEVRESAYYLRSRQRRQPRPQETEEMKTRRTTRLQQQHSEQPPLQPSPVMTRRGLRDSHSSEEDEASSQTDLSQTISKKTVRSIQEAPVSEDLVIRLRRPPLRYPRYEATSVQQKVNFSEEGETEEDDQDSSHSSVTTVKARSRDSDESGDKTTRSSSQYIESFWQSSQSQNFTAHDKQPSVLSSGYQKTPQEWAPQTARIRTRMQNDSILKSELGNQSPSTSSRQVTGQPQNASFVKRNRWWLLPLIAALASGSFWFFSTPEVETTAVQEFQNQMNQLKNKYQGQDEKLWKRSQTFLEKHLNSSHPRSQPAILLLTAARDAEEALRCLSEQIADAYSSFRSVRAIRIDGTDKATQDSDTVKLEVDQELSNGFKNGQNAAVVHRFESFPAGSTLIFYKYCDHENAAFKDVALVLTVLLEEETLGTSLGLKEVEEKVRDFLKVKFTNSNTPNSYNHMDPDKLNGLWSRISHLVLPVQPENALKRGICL
Left-right determination factor 2 (Homo sapiens), sequence (O00292 whole entry, looked up): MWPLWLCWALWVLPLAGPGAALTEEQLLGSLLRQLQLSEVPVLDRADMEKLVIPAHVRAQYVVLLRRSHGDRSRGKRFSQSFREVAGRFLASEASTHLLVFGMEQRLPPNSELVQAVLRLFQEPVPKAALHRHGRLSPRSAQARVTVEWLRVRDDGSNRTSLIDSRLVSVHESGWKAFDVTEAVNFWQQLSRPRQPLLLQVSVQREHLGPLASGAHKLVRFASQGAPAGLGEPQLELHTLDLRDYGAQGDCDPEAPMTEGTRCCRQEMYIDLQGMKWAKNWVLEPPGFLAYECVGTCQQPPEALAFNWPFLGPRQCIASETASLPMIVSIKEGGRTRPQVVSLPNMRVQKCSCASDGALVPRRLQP

In the case of `CCOC(=O)C[C@H]1[C@H](OC(=O)Cc2ccc3c(c2)OCO3)[C@@H](NC(=O)c2ccc3ccccc3c2)c2cc(OCCCO)ccc2N1C(=O)c1ccccc1`, the composite z-score in experiment [1] was 0.967; in experiment [3], 0.348; in experiment [4], 0.119; in experiment [5], -0.447; in experiment [6], -0.147; in experiment [7], -0.2. Besides, the composite z-score in experiment [8] is -0.417; in [9], 0.656; in experiment [10] it was 0.943. Moreover, the z-score in [2] was -1.57.
For the compound `C[C@@]1([C@@H](NC(=O)c2ccccc2)c2ccc(-c3ccccc3)cc2)C[C@H]1C1CCCCC1`, the composite z-score is -0.752 in experiment [1]; -0.535 in experiment [3]; 1.32 in [4]; 1.19 in experiment [5]; -0.006 in [6]; -0.353 in experiment [7]. Moreover, the values for the composite z-score in [8], in experiment [9] and in experiment [10] were 0.18, 0.294 and -0.272, respectively. In addition, the z-score in experiment [2] was 0.602.
As to `CC(C)(C)OC(=O)CC[C@@]1(C(=O)NCC(O)CO)N=C(c2ccc(OCCCO)cc2)O[C@@H]1c1ccccc1N=[N+]=[N-]` (stereo not given in full), the composite z-score in experiment [1] was 1.47; in experiment [3] it was -0.586; in experiment [4] it was 1.67; in experiment [5] it was 0.414; in [6], 0.0279; in experiment [7] it was 0.13. Moreover, the composite z-score is 1.71 in [8], 2.29 in experiment [9] and 1.6 in experiment [10]. In addition, the z-score in [2] stood at 0.0173.
On to `COCCOC(=O)N1C(=O)[C@@]2(c3cc(C#Cc4ccc(OC)cc4)ccc31)[C@H](c1ccccc1OCCO)N1[C@H](c3ccccc3)[C@H](c3ccccc3)OC(=O)[C@H]1[C@@H]2C(=O)N1CCN(c2ncccn2)CC1`, for which the composite z-score in experiment [1] is 1.18; in [3], 0.278; in experiment [4], 0.694; in experiment [5] it was 0.805; in experiment [6], -0.118; in experiment [7], 0.13. For the same compound, the results for the composite z-score in experiment [8], in experiment [9] and in [10] were 0.121, 0.949 and 0.876, respectively. For the same compound, the z-score in [2] is -1.49.
Turning to `[N-]=[N+]=Nc1ccccc1C[C@@]1(C(=O)NCCN2CCOCC2)N=C(c2ccc(OCCCO)cc2)O[C@@H]1c1ccccc1`, the composite z-score in experiment [1] was 1.47; in experiment [3] it was 0.248; in [4], 0.797; in [5] it was -0.3; in experiment [6], -0.0303; in experiment [7], 0.315. The composite z-score in [8] is -0.462; in [9] it was 0.819; in [10] it was 0.597. This compound yielded a z-score in experiment [2] of -1.32.
On to `CC1CC/C=C\[C@H]2OC34C=CCN(c5ccc(Cl)cc5)C(=O)[C@H]3N(CCO)C(=O)[C@]4(C)C2C(=O)O1` (stereo not given in full), for which the composite z-score was -1.01 in experiment [1]; -1.1 in [3]; -0.795 in experiment [4]; -0.633 in [5]; -0.124 in experiment [6]; -0.367 in experiment [7]. The composite z-score in [8] was -0.342; in [9] it was -0.485; in [10], -0.445. In [2], this compound displayed a z-score of -1.35.
On to `Cc1ccc(S[C@]2(C(=O)NCC(F)(F)F)CC(=O)N(C(C)C)[C@@H]2c2ccc(CO)cc2I)cc1`, for which the composite z-score in [1] was -0.554; in experiment [3] it was -0.754; in experiment [4] it was -0.0874; in [5] it was 0.363; in experiment [6], -0.101; in [7] it was -0.0192. Besides, the composite z-score is 0.986 in [8], -0.261 in [9] and -0.472 in [10]. Further, the z-score in [2] was -1.76.
Turning to `CCOC(=O)C[C@H]1[C@H](OC(=O)c2cc3ccccc3oc2=O)[C@@H](NC(=O)Cc2ccc(OC)cc2)c2cc(OCCCO)ccc2N1C(=O)c1ccccc1`, the composite z-score in [1] was 0.856; in experiment [3] it was 0.427; in [4], -0.13; in [5] it was -0.342; in [6], -0.139; in [7] it was 0.299. Moreover, the composite z-score in experiment [8] amounted to 1.75; in experiment [9], 0.559; in experiment [10], 0.258. In experiment [2], the z-score is -0.273.
Take `O=C1NC(=O)C2C1C=CC(C(O)Cc1ccccc1)N2Nc1ccc(Cl)cc1Cl` (stereo not given): the composite z-score in experiment [1] is -1.97; in [3], -1.29; in [4], 1.73; in experiment [5], 0.634; in experiment [6] it was -0.0825; in experiment [7], 0.171. For the same compound, the values for the composite z-score in experiment [8], in experiment [9] and in [10] were 0.155, 0.588 and 1.57, respectively. In addition, the z-score in [2] worked out at 0.458.
Take `C=CCNC(=O)[C@@H]1[C@H]2C(=O)O[C@H](c3ccccc3)[C@H](c3ccccc3)N2[C@H](c2ccc(OCCO)cc2)[C@@]12C(=O)Nc1ccc(C#Cc3ccc(OC)cc3)cc12`: the composite z-score stood at 0.14 in [1]; 0.849 in experiment [3]; 1.63 in experiment [4]; 0.0791 in [5]; 0.0597 in [6]; 0.366 in [7]. Moreover, the composite z-score in experiment [8] was 0.201; in experiment [9] it was 0.781; in experiment [10], 2.88. For the same compound, the z-score in experiment [2] was -1.87.
Turning to `C=CCNC(=O)[C@H]1[C@@H]2C(=O)O[C@@H](c3ccccc3)[C@@H](c3ccccc3)N2[C@@H](c2ccc(OCCO)cc2)[C@]12C(=O)Nc1ccc(C#CC3=CCCCC3)cc12`, the composite z-score in experiment [1] is 1.4; in experiment [3], 0.477; in experiment [4], 0.508; in [5] it was -0.36; in experiment [6], 0.0101; in [7] it was 0.13. Moreover, the composite z-score is -0.143 in experiment [8], 1.26 in experiment [9] and 1.11 in experiment [10]. In experiment [2], the z-score was -2.4.
In the case of `COC(=O)[C@@]1(Cc2ccccc2)[C@H]2c3cc(C(=O)N(C)C)n(CCSCCO)c3C[C@H]2CN1C(=O)c1ccccc1`, the composite z-score was 0.933 in experiment [1]; -0.654 in experiment [3]; 1.26 in [4]; 0.786 in experiment [5]; 0.117 in experiment [6]; 0.383 in experiment [7]. The composite z-score in experiment [8] was found to be 1.66; in experiment [9], 0.0664; in [10] it was 0.317. In experiment [2], this compound displayed a z-score of -1.34.
For the compound `C=CCNC(=O)[C@H]1[C@@H]2C(=O)O[C@@H](c3ccccc3)[C@@H](c3ccccc3)N2[C@@H](c2ccccc2OCCO)[C@]12C(=O)Nc1ccc(C#CC3=CCCCC3)cc12`, the composite z-score in experiment [1] was 1.12; in [3] it was 0.531; in experiment [4] it was 0.904; in [5], -0.321; in experiment [6] it was -0.1; in experiment [7], 0.0588. In addition, the composite z-score in [8] turned out to be 0.163; in experiment [9], 0.358; in experiment [10] it was 0.99. In [2], the z-score is -3.52.
`COC(=O)c1c(CC[C@@H](CO)NC(=O)N[C@@H](C)Cn2cc(C3(O)CCCCC3)nn2)oc(C(C)=O)c1C(=O)OC`: the composite z-score in experiment [1] is 0.921; in [3] it was 0.703; in experiment [4] it was 0.685; in experiment [5], -1.53; in experiment [6] it was -0.0556; in experiment [7], 0.0328. The composite z-score in experiment [8] is -0.0211; in [9], 0.666; in experiment [10], 0.431. The z-score in experiment [2] was -0.418.
Take `CC(CO)N1C(=O)[C@@H]2C3C(=O)OCCC/C=C\[C@H]3OC23C=CCN(c2ccc4ccccc4c2)C(=O)[C@@H]13` (stereo not given in full): the composite z-score is -0.711 in experiment [1]; -1.22 in experiment [3]; 0.0827 in [4]; -0.0356 in experiment [5]; -0.127 in [6]; -0.273 in experiment [7]. Moreover, the composite z-score is -0.0675 in [8], 1.19 in experiment [9] and 0.169 in experiment [10]. The z-score in experiment [2] was 0.793.
For the compound `COC(=O)[C@@]1(Cc2ccccc2)[C@H]2c3cc(C(=O)N4CCCC4)n(Cc4nc5ccccc5[nH]4)c3C[C@H]2CN1C(=O)c1ccccc1`, the composite z-score in experiment [1] was 1.43; in experiment [3], -0.0838; in [4], 2.55; in [5], 1.53; in experiment [6], 0.0003; in experiment [7] it was -0.2. Further, the composite z-score turned out to be 2.15 in [8], 2.53 in experiment [9] and 0.442 in experiment [10]. In addition, the z-score in experiment [2] was -1.89.
Regarding `CC1CC/C=C\[C@H]2OC34C=CCN(C(C)(C)C)C(=O)[C@H]3N(CCCCCCO)C(=O)[C@@H]4C2C(=O)O1` (stereo not given in full), the composite z-score in [1] was -0.0409; in [3], -1.06; in experiment [4] it was -0.0234; in [5], 0.725; in [6], -0.154; in [7], -0.0553. Moreover, the composite z-score in experiment [8] is 0.0511; in experiment [9] it was 0.656; in [10], -1.06. Besides, the z-score in experiment [2] was -0.549.
In the case of `NCCCCCNC(=O)[C@@H]1C[C@@H]2C(=O)NCC(=O)N2[C@@H]1c1ccc(O)cc1`, the composite z-score in [1] was 1.37; in [3] it was 1.3; in experiment [4], 0.957; in experiment [5], 0.281; in [6], -0.008; in [7], -0.138. In addition, the results for the composite z-score in experiment [8], in [9] and in experiment [10] were -0.036, 0.855 and 1.15, respectively. In [2], this compound yielded a z-score of 0.358.
